Shiga toxin inh = A qHTS for Small Molecule Inhibitors of Shiga Toxin | inhibition, % at 38.7 µM | 290,000 compounds, 9.2% hits | Vero cells, Shiga toxin protein synthesis inhibition reporter | AID 2315, 2010; in the data active = inhibition mostly above about 28%, no sharp cut-off; inactive = mostly below about 43%; note: 0% is about no effect
Pf growth 96h = Primary qHTS for delayed death inhibitors of the malarial parasite plastid, 96 hour incubation; P. falciparum luciferase reporter growth, 96 h; Potency, µM (series often up to 28.7 µM), for inactives: at the highest dose activity change, negative = inhibition, most hits filed as inhibitors; 320,000 compounds, 6.9% hits; note: potency is the fitted concentration of half-maximal effect; % is set by controls: 0 for no effect and ±100 for the full control effect
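Infected RBCs, 2% Hct / 0.05% parasitemia final; luciferase-reporter P. falciparum; cpd 96 h, 37 C, 5% CO2; luciferase detection reagent; luminescence.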
Pf growth 48h = Primary qHTS for delayed death inhibitors of the malarial parasite plastid, 48 hour incubation. 310,000 compounds, 5.9% hits. P. falciparum luciferase growth in erythrocytes, 48 h. Potency, µM (top dose mostly 28.7 µM), for inactives: at the highest dose activity change, negative = inhibition, hits mostly inhibitors; note: potency is the fitted concentration of half-maximal effect; % is set by controls: 0 for no effect and ±100 for the full control effect
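A one-generation exposure of luciferase-tagged malaria parasites in RPMI 1640/Albumax erythrocyte culture, 37 C and 5% CO2. Inhibition is inferred from decreased luminescence after adding detection reagent.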
CHX counter = Cycloheximide Counterscreen for Small Molecule Inhibitors of Shiga Toxin; cell reporter, cycloheximide protein synthesis inhibition counterscreen; max response, %; 300,000 compounds, 12% hits; AID 2314, 2010; in the data active = max response mostly above about 13%, no sharp cut-off; inactive = mostly below about 14%; note: read at 38.3 µM for the half of the compounds with a filed dose; 0% is about no effect
* = called active by the depositor; i = inactive; u = inconclusive; x = not tested or not shown; [ ] = dose if it differs, or a comment. Compounds with a hit are over-represented: about 21% of the library has one in this group of screens. Unless noted, calls come from the whole dose curve; as a rule, active = well fitted inhibition curve with a large enough effect; inconclusive = small, poorly fitted or top-dose-only effect, or another doubt; inactive = no such curve, though single readings can be large or run the other way.

SMILES	Shiga toxin inh	Pf growth 96h	Pf growth 48h	CHX counter
Oc1[nH]c2ccccc2c1N=Nc1ccc(C(F)(F)F)cn1	17.4	112.6%	68.8%	17.6*
CCC(=O)N1CCc2nc(-c3ccccc3)sc2C1	69.4*	-14.2%	2.9%	24.9*
CCCCS(=O)(=O)N1CCC(C(=O)Oc2ccc(Cl)cc2)CC1	-2.0	0.0%	3.9%	-3.0
COc1cccc(OCCCn2cc(/C=C3/C(=N)N4C=C(C)SC4=NC3=O)c3ccccc32)c1	50.5*	u	u	19.1*
CCc1ccccc1NC(=O)c1cc(-c2cccc(O)c2)on1	60.7	-9.9%	x	20.1*
COc1ccc(CCNc2ncnc3c2c(C)c(C)n3CCO)cc1OC	-3.2	u	1.8%[0.00184 µM]	-0.5
O=C1C2CC=C(Cl)CC2C(=O)N1CCC[n+]1cccc2ccccc21 (stereo unspecified)	-7.4	u	9.28µM*	-4.4
Cc1ccc(C(=O)n2c(-c3ccccc3)cnc2SCC(=O)Nc2ccccc2)cc1	-2.9	252.6%	71.3%	15.1*
O=c1cc(CN2CCN(C/C=C/c3ccccc3)CC2)c2cc(O)ccc2o1	-11.0	2.94µM*	3.29µM*	-2.1
O=C(N[C@@H](Cc1ccccc1)C(=O)N1CCC2(CC1)NCCc1[nH]cnc12)c1cccc(F)c1	-4.4	-3.7%	-4.6%	7.4
CN(CC(=O)O/N=C(\N)c1ccc(Br)cc1)S(=O)(=O)c1ccccc1	-4.8	15.1%	4.2%	-2.7
CC(=O)c1c(C)[nH]c(C(=O)CN2CCN(S(=O)(=O)c3ccccc3[N+](=O)[O-])CC2)c1C	x	10.4µM*	u	x
O=C(C1CCCN(Cc2ccccc2[N+](=O)[O-])C1)N1CCCCC1 (stereo unspecified)	-2.2	11.9%	0.6%	2.0
CC(=O)c1ccc(OCC(=O)OCC(=O)Nc2sccc2C(N)=O)cc1	x	8.5%	5.5%	x
CC(C)c1c(C#N)c(N)nc(SCC(=O)c2cc3ccccc3oc2=O)c1C#N	-1.4	57.1%	1.4%	8.5
COC(=O)c1ccc(N=NNc2ccccc2)cc1	131.3*	u	109.4%	53.3*
O=S(=O)(NCCC(c1ccc(F)cc1)c1ccco1)c1ccccc1 (stereo unspecified)	-4.6	-57.7%	u	0.7
CS(=O)(=O)N1CCN(c2ccc(C(=O)N3CCOCC3)cc2[N+](=O)[O-])CC1	-28.7	29.9%	-0.6%	-3.0
CCOC(=O)c1c(N)nn(C(=O)C(C)(C)C)c1-c1ccccc1	-6.3	0.0%	8.6%	-1.3
Cc1onc(-c2ccc(Cl)cc2)c1-c1ccnn1S(=O)(=O)c1cccc(C(F)(F)F)c1	2.4	3.29µM*	1.65µM*	-3.0
NNC(=S)Nc1c(Br)cc(F)cc1Br	-2.2	-1.5%	u	-0.7
Cc1ccc(NC(=S)c2nc3ccccc3[nH]2)cc1	66.2*	66.8%	185.3%	71.8*
CCOc1ccc(N(CC(=O)Nc2cccc(C)c2)S(C)(=O)=O)cc1	86.1*	u	44.1%	54.0*
CC(C(O)c1ccc(O)cc1)N1CCC(Cc2ccccc2)CC1 (stereo unspecified)	-9.4	u	2.13µM*	-3.8
COCC(=O)Nc1ccc(S(=O)(=O)Nc2ncccn2)cc1	-10.2	37.2%	x	-0.8
SMILES	Shiga toxin inh	Pf growth 96h	Pf growth 48h	CHX counter
ClC(Br)=C(n1cnc2ccccc21)n1cnc2ccccc21	-22.9	2.9%	10.4µM*	-4.4
COc1cc(C=O)ccc1OCc1ccccc1Br	73.7*	36.2%	112.5%	60.8*
CCn1cnc2c1c(=O)n(CC(=O)Nc1ccc(C(N)=O)cc1)c(=O)n2Cc1ccccc1	6.8	13.1µM*	u	4.5
Cn1cnnc1SCC(=O)Nc1nc(-c2ccccc2)cs1	4.7	u	-11.9%	13.0*
O=C(Nc1ccc2oc(-c3ccccc3Cl)nc2c1)c1cncc(Br)c1	70.7*	-6.2%	126.3%	65.8*
O=C(NCCc1ccc(Cl)cc1Cl)C1=CC=CN2CCS(=O)(=O)N=C12	x	-0.5%	-25.1%	x
CNc1ccc(C(=O)N2CCN(S(=O)(=O)c3ccc4c(c3)OCCCO4)CC2)cc1[N+](=O)[O-]	-5.1	11.7µM*	u	-2.0
Cc1cc(C)c2oc(-c3ccc(C)c(NC(=S)NC(=O)/C=C/c4ccco4)c3)nc2c1	44.2*	76.8%	u	29.2*
Cc1ccc(C(=O)NCCNC(=O)c2ccco2)cc1C	-3.8	20.1%	9.3%	-2.6
CC1C(=O)N(c2ccc(S(=O)(=O)N(C)C)cc2)C1(/C=C/c1ccccc1)C(=O)NC1CCCC1 (stereo unspecified)	-5.2	51.4%	9.28µM*	2.5
Fc1ccc(CN2CCN(c3ncnc4scc(-c5ccc(F)cc5)c34)CC2)cc1	-1.5	u	x	-4.4
Cc1onc(-c2ccccc2)c1C(=O)N1CCN(S(=O)(=O)c2ccc(Cl)cc2)CC1	-13.2	15.0%	16.8%	-3.5
CCCCNC(=O)Cn1c(=O)c2c(ncn2CC)n(Cc2ccccc2)c1=O	-0.7	13.1µM*	-2.4%	-6.1
